From PubChem BioAssay
This is a sample that favours compounds with a hit; in the whole collection about 2.9% have one here.
Pol eta inh: DNA polymerase eta (human) inhibition | Q9Y253 | recombinant Pol eta, fluorescent DNA replication assay | Potency, µM (highest dose often 114 µM), inactives show at the highest dose activity change, negative = inhibition, hits mostly inhibitors | 1.2% of 390,000 active; further: potency means the concentration at half of the fitted maximal effect; on the % scale 0 is the no-effect control and ±100 the full control effect
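Fluorescent replication assay: 50 nM final substrate added after a 15 min room-temperature compound preincubation with 10 nM enzyme. Signal taken at 0 min and again at 10 min.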
Pol kappa inh: blocks human DNA polymerase kappa activity | Q9UBT6 | purified Pol kappa, fluorescent DNA synthesis assay, 10 min | Potency, µM (top dose mostly 107 µM), without a hit: at the top dose activity, negative = inhibition, hits mostly inhibitors | 0.53% of 400,000 active | AID 588579; further: potency means the concentration at half of the fitted maximal effect; on the % scale 0 is the no-effect control and ±100 the full control effect
Target sequence (Q9UBT6 whole entry, looked up): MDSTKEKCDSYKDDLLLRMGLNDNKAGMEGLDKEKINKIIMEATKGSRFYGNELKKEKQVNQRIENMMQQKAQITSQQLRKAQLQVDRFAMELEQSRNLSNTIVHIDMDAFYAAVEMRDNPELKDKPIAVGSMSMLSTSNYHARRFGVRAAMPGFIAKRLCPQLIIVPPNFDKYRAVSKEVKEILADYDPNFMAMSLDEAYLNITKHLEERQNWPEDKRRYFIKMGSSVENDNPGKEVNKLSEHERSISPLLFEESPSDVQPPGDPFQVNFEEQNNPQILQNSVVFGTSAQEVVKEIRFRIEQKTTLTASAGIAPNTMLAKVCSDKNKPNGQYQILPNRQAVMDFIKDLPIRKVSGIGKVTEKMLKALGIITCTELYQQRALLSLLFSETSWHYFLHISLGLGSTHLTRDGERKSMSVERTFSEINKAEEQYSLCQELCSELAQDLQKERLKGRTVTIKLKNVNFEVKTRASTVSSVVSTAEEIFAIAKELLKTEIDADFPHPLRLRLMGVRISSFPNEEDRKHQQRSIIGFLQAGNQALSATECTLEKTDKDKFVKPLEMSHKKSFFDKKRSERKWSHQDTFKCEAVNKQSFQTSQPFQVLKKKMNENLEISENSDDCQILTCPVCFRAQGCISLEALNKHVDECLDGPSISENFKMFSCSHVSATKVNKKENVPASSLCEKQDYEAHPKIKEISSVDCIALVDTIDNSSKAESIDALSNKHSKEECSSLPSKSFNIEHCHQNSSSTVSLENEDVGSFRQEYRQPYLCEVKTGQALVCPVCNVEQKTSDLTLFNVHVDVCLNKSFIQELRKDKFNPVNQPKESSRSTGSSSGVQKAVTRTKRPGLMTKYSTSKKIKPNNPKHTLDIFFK
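Pol kappa 10 nM + cpd, 15 min RT; start w/ substrate 50 nM final; fluorescence kinetic read, 0 and 10 min. Neg ctrl: buffer, no enzyme.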
POLB inh: DNA polymerase beta (human) inhibition; P06746; Pol beta primer extension/strand displacement, fluorescence kinetic; Potency, µM (highest dose often 114 µM), for inactives: at the highest dose activity change, negative = inhibition, actives largely listed as inhibitors; 1.3% of 340,000 active; further: potency means the concentration at half of the fitted maximal effect; on the % scale 0 is the no-effect control and ±100 the full control effect
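Homogeneous kinetic assay of primer extension and strand displacement by 10 nM Pol beta, preincubated 15 min at room temperature with compound before 50 nM substrate (final) was added. Read at 0 and 10 min; four-parameter Hill fit.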
ALOX12 inh: blocks human arachidonate 12S-lipoxygenase; purified 12hLO, xylenol orange hydroperoxide absorbance; 1.1% of 580,000 active; Potency, µM (top dose mostly 108 µM), inactives show at the top dose activity change, negative = inhibition, hits mostly inhibitors; P18054; AID 1671190; further: potency means the concentration at half of the fitted maximal effect; on the % scale 0 is the no-effect control and ±100 the full control effect
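Purified human 12hLO at 150 nM in 25 mM Hepes, 0.01% Triton X-100, pH 7.0, preincubated 15 min at room temperature with compound. Reaction started with 40 uM arachidonic acid, 30 min at room temperature. Hydroperoxide measured by Fe-xylenol orange, 573/405 nm absorbance ratio.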
POLI inh: inhibitors of human DNA polymerase iota; Pol iota fluorescent replication assay, 10 min; 1% of 390,000 active; Q9UNA4; Potency, µM (doses to about 115 µM), for inactives: top-dose activity, negative = inhibition, most hits filed as inhibitors; further: potency means the concentration at half of the fitted maximal effect
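Fluorescent replication assay read twice, at 0 min and 10 min after adding 50 nM (final) substrate. Enzyme (10 nM) and compounds were first incubated 15 min at room temperature; enzyme-free buffer wells were negative controls.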
PI5P4K alpha inh: inhibitors of human PI5P4K alpha | PI5P4Kalpha enzyme, ADP-Glo luminescence, 60 min; hits give low values | 1.2% of 330,000 active | max response, % | AID 652105; active means max response of -50% or lower; inconclusive means between -30% and -50%; inactive means -30% or higher; further: value at the top dose of about 77 µM; on the % scale 0 is the no-effect control and ±100 the full control effect
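Compounds were pin-transferred onto PI5P4Kalpha and substrate in HEPES pH 7.4 buffer with EGTA, CHAPS and 5% DMSO. ATP (5 microM final) started the reaction, which ran 60 minutes at room temperature before ADP-Glo detection.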
The depositor's hits bear a star; i = inactive; ? = inconclusive; nt = no result shown; ! = a repeat was not active; [ ] = another dose, or the depositor's remark. Unless noted, the call rests on the fitted dose curve; in most records, active means well fitted inhibition curve with a large enough effect; inconclusive means small, poorly fitted or top-dose-only effect, or another doubt; inactive means no such curve, though single readings can be large or run the other way.

SMILES	Pol eta inh	Pol kappa inh	POLB inh	ALOX12 inh	POLI inh	PI5P4K alpha inh
c1cn(-c2cc(-c3ccc4c(c3)OCO4)ncn2)cn1	nt	25µM*	nt	?	nt	nt
CCOC(=O)c1c(C)[nH]c(=S)c(C#N)c1-c1ccc(Cl)cc1	-21%	-27%	2%	?	79µM*	-16
CCC1=C[C@@H]2CN(C1)Cc1c([nH]c3ccccc13)[C@@](C(=O)OC)(c1cc3c(cc1OC)N(C)[C@@H]1[C@@](O)(C(=O)OC)[C@H](OC(C)=O)[C@]4(CC)C=CCN5CC[C@]31[C@@H]54)C2	nt	4%[19.4 µM]	nt	4.3µM*	nt	nt
CCSc1nc2n(n1)C(c1cccnc1)C1=C(CC(C)(C)CC1=O)N2 (centres undefined)	nt	nt	nt	-22%	nt	nt
Cc1cc(C)c2nc(Nc3nc(C)cc(C)n3)nc(C)c2c1	nt	nt	nt	12%	nt	nt
O=C(COc1ccc(Br)cc1)N/N=C1/SCC(=O)N1Cc1ccco1	-16%	0%	-1%	0%	94%	-67*
CCCCCCCCCC[n+]1ccc(/C=C/c2ccc(N(C)C)cc2)c2ccccc21	nt	40µM*	nt	nt	50µM*	nt
CC(Oc1ccccc1)c1nc(-c2ccc(Br)cc2)no1 (centres undefined)	nt	nt	nt	17%	nt	nt
CCOc1ccccc1C(=O)N/N=C/c1ccoc1	-20%	-28%	20µM*	i	79µM*	?
COc1ccccc1-c1cncnc1-n1ccnc1	nt	-4%[60.1 µM]	nt	25µM*	nt	nt
O=C(NCCO)Nc1ccc2nc(-c3ccco3)c(-c3ccco3)nc2c1	nt	nt	4.5µM*	nt	nt	nt
Cc1cc(C)c2c(CN3CCC(C)CC3)cc(=O)oc2c1	?	-4%	-19%	45µM*	31%	4
CC(=O)N1CCC(=NNC(=O)CSc2cc(C)c(Br)cc2C)CC1	-10%	-1%	0%	-7%	13%	19
C=CCOC(=O)C1=C(C)NC(SCC(=O)OCC)=C(C#N)C1c1ccc(O)c(OC)c1 (centres undefined)	?	-14%	?	nt	8%	-54*
CCC(=O)NCCCNC(=O)c1nc2ccccc2c(=O)[nH]1	nt	nt	nt	4%	nt	nt
Cc1ccc(CSCC(=O)O)cc1	nt	nt	nt	-8%	nt	nt
CC(=O)N(c1nc(C)c(C(=O)Nc2ccc3cc[nH]c3c2)s1)C1CCCC1	nt	nt	nt	2%	nt	nt
CCCCCCCCSc1nnc2[nH]c(=O)cc(N)n12	-17%	3%	-25%	0%	6%	-50*
COc1cc(OC)c(C=NNC(=S)NC23CC4CC(CC(C4)C2)C3)c(OC)c1	-18%	-18%	nt	13µM*	1%	16
CCn1cc(C(=O)NC(=S)Nc2ccccc2Br)cn1	-15%	1%	1%	28µM*	21%	-60*
CCCc1ccc2oc(C(=O)N(C)Cc3snnc3C)c(C)c2c1	nt	nt	nt	17%	nt	nt
C(=C\c1ccccc1)/Sc1cccc2cccnc12	nt	nt	nt	33%	nt	nt
COc1ccc(OC)c2c1C(=O)c1ccccc1C2=O	-13%	-21%	30%	-5%	?	0
CCOc1ccc(NC(=O)NCCCn2c(C)nc3cc(C)c(C)cc32)cc1	-1%	-6%	-1%	0%	-7%	nt
Cn1cc(C(=O)N/N=C/C2=C(N3CCOCC3)C(=C/c3ccc([N+](=O)[O-])cc3)/CC2)ccc1=O	?	-33%	nt	24%	50µM*	?
SMILES	Pol eta inh	Pol kappa inh	POLB inh	ALOX12 inh	POLI inh	PI5P4K alpha inh
CCOC(=O)NNC(=S)NCC1CCCO1 (centres undefined)	nt	nt	nt	6.3µM*	nt	nt
CCc1nc(N2CCN(C(=O)CN3CCN(C)CC3)CC2)c(C#N)c2c1COC(C)(C)C2	nt	nt	nt	25%	nt	nt
CCC(=O)NC1=C(Cl)C(=O)C(NC(=O)CC)=C(Cl)C1=O	?	1%	11%	?	1.8µM*	-81*
COc1ccccc1/C=C/C(=O)NC(=S)NCC1CCCO1 (centres undefined)	-4%	-18%	2%	40µM*	122%	-14
Cc1cccn2c(=O)c3cc(C#N)c(=NC(=O)c4cccs4)n(CC(C)C)c3nc12	13%	6%	-8%	1%	18%	1
CC[C@H](C)NC(=O)c1ccc(Cn2c(=S)[nH]c3c([nH]c4ccc(OC)cc43)c2=O)cc1	18µM*	1%	?	-15%	?	?
CCCCc1noc(C(C)N2CCC(c3ccnn3CCO)CC2)n1 (centres undefined)	nt	nt	nt	-6%	nt	nt
Cc1ccc(Nc2nc(-c3ccc(F)cc3)cs2)cc1	nt	nt	nt	-48%	nt	nt
Cc1ccc(C(=O)N2CCC3(CC2)NC(=O)N(c2cccc(Cl)c2)N3)c(C)c1	nt	nt	nt	1.4µM*	nt	nt
CCc1cccc2c(C(=O)COC(=O)c3cccc(S(=O)(=O)N(C)C4CCCCC4)c3)c[nH]c12	-22%	-2%	-1%	0%	7%	-68*
CCNCc1ccc(-c2ccccc2)o1	nt	nt	nt	16µM*!	nt	nt
NC(=O)N/N=C/c1ccccc1Br	nt	nt	nt	-5%	nt	nt
CCNC(=O)[C@@H]1C[C@H](NC(=O)c2ccccc2)CN1Cc1scnc1C	nt	nt	nt	3%	nt	nt
Cc1ccc(/C=C/C(=O)NC2CCCC2)c(C)c1	nt	nt	nt	2%	nt	nt
CCc1nc(N)c(C#N)c(-c2ccc(O)c(OC)c2)c1C	2%	-13%	5%	3%	73%	-6
Cc1ccc(C)c(C(=O)Nc2ccc(Cl)c(C(F)(F)F)c2)c1	nt	nt	nt	0%	nt	nt
Cc1ccc(CCC(=O)Nc2cccc3cccnc23)cc1	nt	nt	nt	-10%	nt	nt
NS(=O)(=O)c1ccc(Nc2nc(-c3ccc(F)cc3)cs2)cc1	-29%	-2%	-20%	40µM*	-1%	2
CCC(=O)/C=C1/Sc2ccc(OC)cc2N1CC	-1%	-3%	-11%	-3%	28%	nt
COc1ccc(NC(=O)CSc2nc(-c3ccccc3)nc3cc(=O)[nH]n23)cc1	-15%	?	25µM*	-12%	?	nt
CCCCCNC(=O)c1cc(-c2ccc(OC)cc2)nc2ccccc12	nt	nt	nt	32µM*	nt	nt
O=C1CCCN2N=C(SCC(=O)Nc3nccs3)SC2=N1	79µM*	-8%	32µM*	-8%	?	-21
Nc1nccnc1C(=O)Nc1cccc(/C=C/c2ccccn2)c1	nt	nt	nt	4%	nt	nt
COc1ccc(/C=N/NC(=O)c2ccc(Cl)c(S(N)(=O)=O)c2)cc1OCC(N)=O	-3%	79µM*	-25%	1%	-19%	0
CC(C)c1ccc(NC(=O)/C=C/c2c(F)cccc2Cl)cc1	nt	nt	nt	-8%	nt	nt
